{
  "source": "PubChem BioAssay",
  "key": {"[1]": {"target": "6-phosphogluconate dehydrogenase, decarboxylating (Homo sapiens) (UniProt P52209)", "sequence (P52209 whole entry, looked up)": "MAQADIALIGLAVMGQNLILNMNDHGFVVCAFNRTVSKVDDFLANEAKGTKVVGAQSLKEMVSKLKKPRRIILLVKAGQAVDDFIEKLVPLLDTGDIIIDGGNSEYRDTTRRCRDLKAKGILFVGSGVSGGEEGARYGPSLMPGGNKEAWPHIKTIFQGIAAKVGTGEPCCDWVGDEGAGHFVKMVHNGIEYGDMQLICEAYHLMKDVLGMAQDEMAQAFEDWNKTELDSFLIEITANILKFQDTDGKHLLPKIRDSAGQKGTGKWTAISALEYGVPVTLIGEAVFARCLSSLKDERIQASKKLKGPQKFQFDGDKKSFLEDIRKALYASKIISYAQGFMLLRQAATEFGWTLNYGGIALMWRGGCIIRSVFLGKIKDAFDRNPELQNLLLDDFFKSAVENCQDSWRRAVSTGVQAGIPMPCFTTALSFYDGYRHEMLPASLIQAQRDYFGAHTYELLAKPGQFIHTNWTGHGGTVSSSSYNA", "experiment": "6PGD enzyme inhibitors, primary screen, biochemical, human, recombinant enzyme, NADPH absorbance (AID 1159550;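 active = at least 20% inhibition of 6-phosphogluconate dehydrogenase activity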)", "settings": "recombinant 6PGD, NADPH absorbance 341 nm; at 10 µM; stronger effect = higher value"}, "[2]": {"experiment": "differential killing of epithelial or mesenchymal cells, primary screen, imaging, PC-3E GFP, TEM4-18 mCherry, co-culture (AID 1345086;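 active = compounds killing one labelled cell type while sparing the other, by normalised counts and ratio limits, not self-fluorescent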;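 for all read-outs here: cells exposed to compound for 72 h before imaging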;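 for red/green cell ratio (normalised): normalised mesenchymal count divided by normalised epithelial count so high means epithelial killing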)", "settings": "imaging cell counts, at 1 µM; for red/green cell ratio (normalised): actives lie on both sides"}, "[3]": {"tested_on": "Aerobactin synthetase IucA (Klebsiella pneumoniae hvKP1)", "experiment": "Biochemical IucA enzyme inhibition primary screen of the Spectrum library (AID 1346200);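 note: 100% = wells without compound and 0% = wells lacking enzyme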", "settings": "malachite green pyrophosphate, A620, at 8 µM, stronger effect = lower value"}, "[4]": {"target": "Mitogen-activated protein kinase 7 (Homo sapiens) (UniProt Q13164)", "sequence (Q13164 whole entry, looked up, the tested form may be a part)": "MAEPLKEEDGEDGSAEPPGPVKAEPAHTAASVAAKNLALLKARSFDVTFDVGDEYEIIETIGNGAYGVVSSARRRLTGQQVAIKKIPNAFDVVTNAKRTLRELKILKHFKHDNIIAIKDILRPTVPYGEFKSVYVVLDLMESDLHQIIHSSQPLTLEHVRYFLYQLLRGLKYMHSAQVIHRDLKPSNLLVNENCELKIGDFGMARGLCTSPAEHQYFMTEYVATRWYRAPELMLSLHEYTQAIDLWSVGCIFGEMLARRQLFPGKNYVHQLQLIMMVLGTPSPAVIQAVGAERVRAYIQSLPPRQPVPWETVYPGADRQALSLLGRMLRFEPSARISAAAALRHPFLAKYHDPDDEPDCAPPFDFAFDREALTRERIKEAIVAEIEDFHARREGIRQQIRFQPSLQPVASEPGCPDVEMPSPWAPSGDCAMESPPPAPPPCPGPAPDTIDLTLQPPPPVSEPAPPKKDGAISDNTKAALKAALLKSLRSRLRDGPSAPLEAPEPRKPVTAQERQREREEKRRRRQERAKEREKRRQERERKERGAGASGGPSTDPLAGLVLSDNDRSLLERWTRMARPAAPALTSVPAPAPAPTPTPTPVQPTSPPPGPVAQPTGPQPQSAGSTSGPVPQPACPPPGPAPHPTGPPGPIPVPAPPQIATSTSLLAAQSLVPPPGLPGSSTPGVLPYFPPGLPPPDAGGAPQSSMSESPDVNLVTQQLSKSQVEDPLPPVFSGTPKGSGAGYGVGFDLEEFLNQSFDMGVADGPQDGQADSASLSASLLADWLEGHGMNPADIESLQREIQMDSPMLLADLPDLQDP", "experiment": "ERK5 transactivation activators in reporter cells, primary screen, cell-based, HTS (AID 1508626;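 active = luciferase signal above three times the same-plate solvent-only control wells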;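 note: luciferase driven by Gal4-ERK5 fusion binding five Gal4 sites before minimal TATA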)", "settings": "HeLa Gal4-ERK5 transactivation, 18 h, at 5 µM, stronger effect = higher value"}, "[5]": {"settings": "measured here: epithelial PC-3E GFP cell survival"}, "[6]": {"settings": "measured here: mesenchymal TEM4-18 mCherry cell survival"}},
  "note": "Activity calls are given as the source filed them. Unless noted, the rule behind the calls is not given here.",
  "data": [
    {"smiles": "CC(C)(C#N)O[C@@H]1O[C@H](CO)[C@@H](O)[C@H](O)[C@H]1O", "values": [
      {"measurement": "inhibition", "setting": "[1]", "value": "5.98% (inactive)"},
      {"measurement": "red/green cell ratio (normalised)", "setting": "[2]", "value": "0.8 (inactive)"},
      {"measurement": "normalised cell number", "setting": "[2]; [5]", "value": 0.84},
      {"measurement": "normalised cell number", "setting": "[2]; [6]", "value": 0.67},
      {"measurement": "activity remaining", "setting": "[3]", "value": "94.3% (inactive)"},
      {"measurement": "luciferase signal", "setting": "[4]", "value": "92 AU (inactive)"}
    ]},
    {"smiles": "NC(=O)c1ccc(N)nc1", "values": [
      {"measurement": "inhibition", "setting": "[1]", "value": "1.26% (inactive)"},
      {"measurement": "red/green cell ratio (normalised)", "setting": "[2]", "value": "0.93 (inactive)"},
      {"measurement": "normalised cell number", "setting": "[2]; [5]", "value": 1.22},
      {"measurement": "normalised cell number", "setting": "[2]; [6]", "value": 1.14},
      {"measurement": "activity remaining", "setting": "[3]", "value": "120% (inactive)"},
      {"measurement": "luciferase signal", "setting": "[4]", "value": "24 AU (inactive)"}
    ]},
    {"smiles": "COc1cc2ccc(=O)oc2c2ccoc12", "values": [
      {"measurement": "inhibition", "setting": "[1]", "value": "13.8% (inactive)"},
      {"measurement": "red/green cell ratio (normalised)", "setting": "[2]", "value": "1.01 (inactive)"},
      {"measurement": "normalised cell number", "setting": "[2]; [5]", "value": 0.96},
      {"measurement": "normalised cell number", "setting": "[2]; [6]", "value": 0.97},
      {"measurement": "activity remaining", "setting": "[3]", "value": "119% (inactive)"},
      {"measurement": "luciferase signal", "setting": "[4]", "value": "64 AU (inactive)"}
    ]},
    {"smiles": "COc1cc2occc2c2oc(=O)ccc12", "values": [
      {"measurement": "inhibition", "setting": "[1]", "value": "11.9% (inactive)"},
      {"measurement": "red/green cell ratio (normalised)", "setting": "[2]", "value": "1.13 (inactive)"},
      {"measurement": "normalised cell number", "setting": "[2]; [5]", "value": 1},
      {"measurement": "normalised cell number", "setting": "[2]; [6]", "value": 1.14},
      {"measurement": "activity remaining", "setting": "[3]", "value": "121% (inactive)"},
      {"measurement": "luciferase signal", "setting": "[4]", "value": "84 AU (inactive)"}
    ]},
    {"smiles": "COc1ccc(C(=O)O)cc1OC", "values": [
      {"measurement": "inhibition", "setting": "[1]", "value": "7.84% (inactive)"},
      {"measurement": "red/green cell ratio (normalised)", "setting": "[2]", "value": "0.77 (inactive)"},
      {"measurement": "normalised cell number", "setting": "[2]; [5]", "value": 1.22},
      {"measurement": "normalised cell number", "setting": "[2]; [6]", "value": 0.94},
      {"measurement": "activity remaining", "setting": "[3]", "value": "78.5% (inactive)"},
      {"measurement": "luciferase signal", "setting": "[4]", "value": "40 AU (inactive)"}
    ]},
    {"smiles": "COc1cc2c(cc1O)CCNC2C", "note": "(stereo not drawn)", "values": [
      {"measurement": "inhibition", "setting": "[1]", "value": "-21.7% (inactive)"},
      {"measurement": "red/green cell ratio (normalised)", "setting": "[2]", "value": "0.92 (inactive)"},
      {"measurement": "normalised cell number", "setting": "[2]; [5]", "value": 1},
      {"measurement": "normalised cell number", "setting": "[2]; [6]", "value": 0.92},
      {"measurement": "activity remaining", "setting": "[3]", "value": "107% (inactive)"},
      {"measurement": "luciferase signal", "setting": "[4]", "value": "120 AU (inactive)"}
    ]},
    {"smiles": "O=C1NC(=O)C(=O)C(=O)N1", "values": [
      {"measurement": "inhibition", "setting": "[1]", "value": "-13.9% (inactive)"},
      {"measurement": "red/green cell ratio (normalised)", "setting": "[2]", "value": "0.89 (inactive)"},
      {"measurement": "normalised cell number", "setting": "[2]; [5]", "value": 1.09},
      {"measurement": "normalised cell number", "setting": "[2]; [6]", "value": 0.98},
      {"measurement": "activity remaining", "setting": "[3]", "value": "123% (inactive)"},
      {"measurement": "luciferase signal", "setting": "[4]", "value": "44 AU (inactive)"}
    ]},
    {"smiles": "N#Cc1c(Cl)c(Cl)c(Cl)c(C#N)c1Cl", "values": [
      {"measurement": "inhibition", "setting": "[1]", "value": "-66.6% (inactive)"},
      {"measurement": "red/green cell ratio (normalised)", "setting": "[2]", "value": "0.93 (inactive)"},
      {"measurement": "normalised cell number", "setting": "[2]; [5]", "value": 0.04},
      {"measurement": "normalised cell number", "setting": "[2]; [6]", "value": 0.04},
      {"measurement": "activity remaining", "setting": "[3]", "value": "108% (inactive)"},
      {"measurement": "luciferase signal", "setting": "[4]", "value": "604 AU (active)"}
    ]},
    {"smiles": "COC(=O)NC(=S)Nc1ccccc1NC(=S)NC(=O)OC", "values": [
      {"measurement": "inhibition", "setting": "[1]", "value": "-13.9% (inactive)"},
      {"measurement": "red/green cell ratio (normalised)", "setting": "[2]", "value": "0.85 (inactive)"},
      {"measurement": "normalised cell number", "setting": "[2]; [5]", "value": 1.16},
      {"measurement": "normalised cell number", "setting": "[2]; [6]", "value": 0.98},
      {"measurement": "activity remaining", "setting": "[3]", "value": "110% (inactive)"},
      {"measurement": "luciferase signal", "setting": "[4]", "value": "8 AU (inactive)"}
    ]},
    {"smiles": "CC(C)=CCCC1(C)C=Cc2c(O)c3c(c(CC=C(C)C)c2O1)OC12C(=CC4CC1C(C)(C)OC2(C/C=C(/C)C(=O)O)C4O)C3=O", "note": "(stereo not drawn)", "values": [
      {"measurement": "inhibition", "setting": "[1]", "value": "3.01% (inactive)"},
      {"measurement": "red/green cell ratio (normalised)", "setting": "[2]", "value": "0.97 (inactive)"},
      {"measurement": "normalised cell number", "setting": "[2]; [5]", "value": 0.89},
      {"measurement": "normalised cell number", "setting": "[2]; [6]", "value": 0.87},
      {"measurement": "activity remaining", "setting": "[3]", "value": "106% (inactive)"},
      {"measurement": "luciferase signal", "setting": "[4]", "value": "88 AU (inactive)"}
    ]},
    {"smiles": "COc1cc(OC)c2c(c1)O[C@H](c1ccc(OC)c(OC)c1)[C@@H](O)C2", "values": [
      {"measurement": "inhibition", "setting": "[1]", "value": "14.9% (inactive)"},
      {"measurement": "red/green cell ratio (normalised)", "setting": "[2]", "value": "0.81 (inactive)"},
      {"measurement": "normalised cell number", "setting": "[2]; [5]", "value": 0.96},
      {"measurement": "normalised cell number", "setting": "[2]; [6]", "value": 0.78},
      {"measurement": "activity remaining", "setting": "[3]", "value": "111% (inactive)"},
      {"measurement": "luciferase signal", "setting": "[4]", "value": "32 AU (inactive)"}
    ]},
    {"smiles": "CC[C@@]1(O)C[C@H](O)c2c(cc3c(c2O)C(=O)c2c(O)ccc(O)c2C3=O)[C@H]1C(=O)OC", "values": [
      {"measurement": "inhibition", "setting": "[1]", "value": "10.8% (inactive)"},
      {"measurement": "red/green cell ratio (normalised)", "setting": "[2]", "value": "0.85 (inactive)"},
      {"measurement": "normalised cell number", "setting": "[2]; [5]", "value": 0.96},
      {"measurement": "normalised cell number", "setting": "[2]; [6]", "value": 0.82},
      {"measurement": "activity remaining", "setting": "[3]", "value": "112% (inactive)"},
      {"measurement": "luciferase signal", "setting": "[4]", "value": "52 AU (inactive)"}
    ]},
    {"smiles": "CC1=CCCC2C1(C)CCC(C)C2(C)CC/C(C)=C/C[n+]1cn(C)c2c(N)ncnc21", "note": "(stereo not drawn)", "values": [
      {"measurement": "inhibition", "setting": "[1]", "value": "12% (inactive)"},
      {"measurement": "red/green cell ratio (normalised)", "setting": "[2]", "value": "0.92 (inactive)"},
      {"measurement": "normalised cell number", "setting": "[2]; [5]", "value": 0.97},
      {"measurement": "normalised cell number", "setting": "[2]; [6]", "value": 0.89},
      {"measurement": "activity remaining", "setting": "[3]", "value": "115% (inactive)"},
      {"measurement": "luciferase signal", "setting": "[4]", "value": "64 AU (inactive)"}
    ]}
  ]
}
